# FLuc inh: firefly luciferase inhibition; P08659; Potency, µM (top dose mostly 57.1 µM), for the others: at the highest dose activity change, negative = inhibition, usual class: inhibitors; actives 2.2% (n = 72,000); purified firefly luciferase, luminescence, 8 min; AID 411; also: potency is read from the fitted curve at half-maximal effect; % is scaled to controls: 0 for no effect and ±100 for the full control effect; nearly all actives have a fitted effect of over 40% in size
#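 Firefly luciferase (PKLight detection mix) with 10 uM ATP in pH 7.2 imidazole buffer (KCl, MgCl2, Tween 20, BSA). Compounds tested across a concentration series (qHTS). Luminescence read after 8 min at ambient temperature.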
# IMPase inh: membrane-permeable compound that blocks inositol monophosphatase | P97697 | CHO-M1 cells, IP1 accumulation, HTRF TR-FRET ratio | inhibition (IP1 accumulation), % at 46.1 µM | 120,000 tested, under 10 active; active = well fitted curve in the direction sought with a large enough effect in the signal ratio, not every such curve was filed as active; inconclusive = small, poorly fitted or top-dose-only effect, or a change in a side signal; inactive = no such curve, though single readings can be large or run the other way; the % refers to the signal ratio;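 also: cells stimulated with carbachol in lithium chloride buffer; plate controls were DMSO basal wells for no effect and reference inhibitor wells for full effect; higher means more IMPase inhibition seen as more IP1 and lower FRET ratio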
# Target sequence (P97697 whole entry, looked up): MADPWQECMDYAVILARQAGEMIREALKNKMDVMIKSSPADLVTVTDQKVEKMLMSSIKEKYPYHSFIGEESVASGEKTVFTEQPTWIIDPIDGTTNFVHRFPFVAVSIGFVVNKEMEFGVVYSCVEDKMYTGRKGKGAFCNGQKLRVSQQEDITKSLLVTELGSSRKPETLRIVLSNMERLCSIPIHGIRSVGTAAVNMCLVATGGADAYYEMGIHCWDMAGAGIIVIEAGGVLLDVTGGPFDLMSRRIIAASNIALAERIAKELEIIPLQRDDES
#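 Seeded CHO-M1 cells were dosed with compound at up to 46 uM, stimulated with carbachol for 30 min, then lysed in IP-One detection reagents. Higher IP1 lowers the TR-FRET signal.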
# p53ts 39C kill: cytotoxicity in p53ts cells at nonpermissive temperature | H1299-p53A138V viability at 39C, ATP luminescence, 24 h | Potency, µM (titrated, usually from 46.1 µM), without a hit: top-dose activity change, negative = cell killing, usual class: cytotoxic | actives 1.5% (n = 130,000) | AID 902; also: potency is read from the fitted curve at half-maximal effect; % is scaled to controls: 0 for no effect and ±100 for the full control effect; nearly all actives have a fitted effect of over 55% in size
# p53ts 32C tox: p53ts cell cytotoxicity, permissive temperature; actives 0.93% (n = 130,000); AID 924; H1299-p53A138V at 32C, ATP luminescence viability, 24 h; Potency, µM (series often up to 46.1 µM), for inactives: at the top dose activity change, negative = cytotoxicity, usual class: cytotoxic;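 also: potency is read from the fitted curve at half-maximal effect; 0% = DMSO and -100% = full killing by reference compound; nearly all actives have a fitted effect of over 55% in size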
#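 ATP-content luminescence (ATPlite) read-out after 24 h compound exposure at 32C in H1299-p53A138V cells (600/well). Tested up to 46 uM. Normalized to DMSO (0%) and 100 uM tamoxifen (100% killing); Hill-fit AC50.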
# IkB signaling: IkB pathway inhibition in ABC-DLBCL cells; ABC-DLBCL IkBa-CBG/CBR dual luciferase ratio, 4 h; response scale: scaled: untreated 0%, proteasome inhibitor 100%; actives 0.04% (n = 110,000); Potency, µM (doses to about 57.1 µM), without a hit: at the top dose IkBa stabilization activation; AID 445; active = well fitted curve in the direction sought with a large enough effect in the signal ratio, not every such curve was filed as active; inconclusive = small, poorly fitted or top-dose-only effect, or a change in a side signal; the % refers to the signal ratio;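 also: potency is read from the fitted curve at half-maximal effect; the direction sought is a rising ratio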
#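 In this assay, an IκBα–CBG68 fusion accumulates when IKK-driven degradation is blocked; native CBR normalizes for cell number. OCI-Ly3 cells were treated 4 h with compound and doxycycline, then green and red light read after Chroma-Glo addition.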
# Peg3 imprint: genomic imprint erasure induction; mouse ES Peg3-LacZ reporter, beta-gal luminescence, 40 h; actives 0.02% (n = 110,000); Potency, µM (highest dose often 60.7 µM), without a hit: top-dose activity change, positive = activation, hits mostly activators; also: potency is read from the fitted curve at half-maximal effect
#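 Readout: BetaGlo luminescence (5 min, room temp) for LacZ from the normally silent maternal Peg3 allele in female Peg3LacZ-Neo ES cells. Cells 300/well, 40 h, 37C, 5% CO2. Data normalized per plate to negative controls.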
# Active calls of the source: *; ? = inconclusive; / = not tested or not shown; [ ] = another dose, or the depositor's remark. This is one part of a sample in which hits are shown more often than they occur. Unless noted, calls follow the shape of the dose curve; as a rule, active = well fitted curve in the direction sought with a large enough effect; inconclusive = small, poorly fitted or top-dose-only effect, or another doubt; inactive = no such curve, though single readings can be large; an effect the other way counts as inactive or inconclusive.
SMILES,FLuc inh,IMPase inh,p53ts 39C kill,p53ts 32C tox,IkB signaling,Peg3 imprint
Cc1ccc2c(c1)N(CC(=O)NCCN1CCOCC1)C(=O)CO2,4%,/,4%,-3%,3%,-4%
C[C@@]12CC[C@H]3[C@H](CC=C4C[C@@H](O)CC[C@@]43C)[C@@H]1CC[C@@H]2N(CCO)CCO,3%[11.4 µM],/,-1%[9.22 µM],-1%[9.22 µM],-1%[11.4 µM],/
CC(C)Nc1ncnc2c1cnn2-c1ccccc1,7.9µM*,-6,?,13µM*,?,-41%
CCOc1ccc2nc(N3CCCC(C(=O)N4CCN(CC)CC4)C3)sc2c1 (stereo unspecified),?,3,-19%,-28%,-5%,-10%
Cc1ccc(OCC(O)Cn2c(=N)n(CCN3CCOCC3)c3ccccc32)cc1 (stereo unspecified),6%,13,-15%,-8%,-1%,-13%
CNc1ncnc(Sc2nc(N)nc3nc[nH]c23)c1[N+](=O)[O-],2%[11.4 µM],/,?,-26%[9.22 µM],5%[11.4 µM],-22%[10.9 µM]
CC(C)C[C@H](NC(=O)[C@@H](NC(=O)N[C@@H](Cc1ccccc1)C(=O)O)[C@H]1CCN=C(N)N1)C(=O)N[C@H](C=O)Cc1ccccc1,0%[11.4 µM],/,/,/,3%[11.4 µM],/
O=S1(=O)N=C(Nc2nc3c(s2)CCCC3)c2ccccc21,2.5µM*,7,4µM*,5µM*,?,-83%
CCCCOc1ccccc1C(=O)Nc1nonc1-c1ccccc1,/,/,-3%,3%,2%,-19%[10.9 µM]
C=CCn1c(C)cc(C(=O)CSc2nc3ccccc3o2)c1C,16µM*,5,-24%,-24%,?,-31%
CCc1ccc(-n2c(=O)c3c(C)c(C(=O)N(C)C)sc3n(CC(=O)Nc3cc(Cl)ccc3C)c2=O)cc1,/,/,23%,4%,9%,16%[10.9 µM]
O=C(NCC(c1cccnc1)N1CCc2ccccc2C1)C(=O)Nc1ccccc1 (stereo unspecified),/,/,6%,-8%,?,4%[10.9 µM]
CCCN1C(=O)C2(c3ccccc31)c1c(oc3ccccc3c1=O)C(=O)N2CCCOC(C)C (stereo unspecified),/,/,11%,22%,-1%,-75%[10.9 µM]
CC(C)c1ccc2oc(-c3ccc(NC(=O)c4ncn[nH]4)cc3)nc2c1,10µM*,-2,-9%,-12%,?,-23%
Cc1ccc(Cc2nc(-c3ccccn3)no2)cc1,/,-2,/,/,/,/
Cc1ccc(C(=O)/C=C/Nc2ccccc2C(N)=O)o1,6.3µM*,8,13µM*,13µM*,?,-45%
COc1ccc(-c2cc(=O)c3ccc(F)cc3[nH]2)cc1,/,/,/,/,/,1%[97.3 µM]
O=C(NC1CCCC1)c1c[nH]c2ccc(S(=O)(=O)Nc3cccc(C(F)(F)F)c3)cc2c1=O,/,/,2%,2%,?,-6%[10.9 µM]
Cc1oc(-c2ccccc2)nc1Cn1c(=O)cc(-c2ccccc2)c2c(C)nn(C)c21,/,/,-7%,-3%,1%,-8%[10.9 µM]
FC(F)(F)c1cc(CO[C@H]2CCCN[C@H]2c2ccccc2)cc(C(F)(F)F)c1,-2%,0,13µM*,?,?,-31%
CCC(C)S(=O)(=O)c1oc(-c2ccc(F)cc2)nc1S(=O)(=O)c1ccc(F)cc1 (stereo unspecified),/,/,3.2µM*,4µM*,?,-39%[10.9 µM]
CC(C)(C)n1ncc2c(=O)n(CC(=O)Nc3ccc(Cl)cc3)cnc21,-1%,5,-20%,-7%,6%,-14%
CN[C@@H]1[C@H](O)[C@H](NC)[C@@H]2O[C@]3(O)C(=O)C[C@@H](C)O[C@H]3O[C@@H]2[C@H]1O,-2%[11.4 µM],/,/,/,1%[11.4 µM],/
O=C(Nc1cc(Cl)cc(Cl)c1)c1ccc(F)c(S(=O)(=O)NC2CCCCC2)c1,/,/,25µM*,?,?,15%[10.9 µM]
Cc1ccc2nc(-c3cccc(N)c3)[nH]c2c1,/,-22,11µM*,14µM*,/,/
SMILES,FLuc inh,IMPase inh,p53ts 39C kill,p53ts 32C tox,IkB signaling,Peg3 imprint
CCCCS(=O)(=O)c1oc(-c2cccs2)nc1S(=O)(=O)c1ccc(F)cc1,/,/,3.2µM*,20µM*,?,-38%[10.9 µM]
CCOc1ccccc1NC(=O)c1ccc2c(Cl)c3c(nc2c1)CCC3,/,/,4µM*,?,?,-12%[10.9 µM]
COc1ccc(-c2ccccc2C2NC(C(=O)O)CCC2C)cc1 (stereo unspecified),/,/,0%[9.22 µM],3%[9.22 µM],/,/
O=C(c1cc2ccc3cccnc3c2[nH]1)N1CCCCC1,/,/,0.63µM*,1.6µM*,?,-79%[10.9 µM]
CC(NC(=O)c1cc(-c2ccc(O)cc2)on1)c1ccccc1 (stereo unspecified),-1%,/,-11%,0%,10%,-16%
O=c1ccsn1Cc1ccccc1,20µM*,11,9%,-2%,0%,-65%
O=C(Nc1ccc2oc(-c3cc(Br)ccc3Cl)nc2c1)c1ccc2ccccc2c1,/,-2,13µM*,?,5%,-10%[10.9 µM]
C=C1CC[C@@H](O)C/C1=C/C=C1\CCC[C@]2(C)[C@@H]1CC[C@H]2[C@@H](C)CCCC(C)C,3%[11.4 µM],/,/,/,2%[11.4 µM],/
Cc1nn(Cc2ccc(Cl)c(Cl)c2)c(C)c1NC(=O)c1cc(-c2ccc3c(c2)OCO3)on1,0%,1,?,20µM*,?,-42%
Cc1cc(N)c2ccccc2[n+]1CCCCCCCCCCCCCC[n+]1c(C)cc(N)c2ccccc21,-1%,19,13µM*,?,?,-58%
COc1ccc2[nH]cc(CCNc3nc(-c4ccc(N(C)C)cc4)nc4ccccc34)c2c1,0.63µM*,/,13µM*,10µM*,-7%[11.4 µM],-42%
CC(C)N(CCC(=O)c1ccc2ccccc2c1)Cc1ccccc1,-1%,6,32µM*,20µM*,?,-34%
O=C(O)CCc1nnc2cnc3ccccc3n12,/,/,-1%,3%,-1%,4%[10.9 µM]
Cc1ccc(C(=O)CC2(O)C(=O)N(CCc3ccccc3)c3ccc(Cl)cc32)cc1 (stereo unspecified),/,11,16µM*,?,?,-12%[10.9 µM]
COc1cccc(-c2cc(C(=O)Nc3cccc(O)c3)no2)c1,3.2µM*,10,3.2µM*,2.5µM*,?,-73%
COc1ccc(CNCCC(c2ccccc2)c2ccc3c(c2)OCO3)cc1 (stereo unspecified),/,10,16µM*,?,?,-18%[10.9 µM]
CCOc1ccc2nc(N3CCC(C(=O)Nc4nnc(CC)s4)CC3)sc2c1,-6%,1,4%,-7%,7%,-9%
COC(=O)c1cc2sc(Cl)cc2n1Cc1c(C)cc(C)cc1C,/,/,8%,-1%,-1%,14%[10.9 µM]
Cc1cc(C)c2sc(N(Cc3cccnc3)C(=O)CCS(=O)(=O)c3ccccc3)nc2c1,/,/,16µM*,-1%,1%,19%[10.9 µM]
